Shown are actives, neighbours in structure and some others; about 3.2% of the full set was active somewhere.
Yp Topo-I inh: Yersinia pestis topoisomerase I inhibitors, primary screen, biochemical, cleavage product accumulation, plate reader, single point; DNA topoisomerase I (Yersinia pestis CO92); Y. pestis Topo-I cleavage product accumulation; activity, % at 10 µM; 0.064% of 360,000 active; in the data active means activity above about 50%, passing the limit was not always enough
TcdB inh: TcdB glycohydrolase inhibitors, primary screen, biochemical, single point, plate reader. inhibition, % at 9.99 µM. Toxin B (Clostridioides difficile), P18177. AID 652162, 2013. 0.24% of 350,000 active. TcdB glycohydrolase enzymatic assay; in the data active means inhibition above about 10%
PrPC surface inh: inhibitors of human cell surface prion protein PrPC, primary screen, cell-based, TR-FRET; Major prion protein (Homo sapiens), P04156; TR-FRET read-out; inhibition, % at 13.8 µM; 0.43% of 370,000 active; AID 720596, 2013; in the data active means inhibition above about 24%
Mtb FBA inh: Mtb FBA enzyme inhibitors, primary screen, biochemical, fluorescence, strain H37Rv; Fructose-bisphosphate aldolase (Mycobacterium tuberculosis (strain ATCC 25618 / H37Rv)), …; purified M. tuberculosis FBA, fluorescence read-out; inhibition, % at 1 µM; 2.3% of 360,000 active; in the data active means inhibition above about 27%
GDH-TPI inh: GDH-TPI coupling enzyme inhibitors, primary screen, artefact control for M. tuberculosis FBA inhibitor project, biochemical, absorbance, full deck | GDH-TPI coupled enzyme counterscreen, NADH absorbance | inhibition, % at 4.8 µM | 1.2% of 360,000 active | AID 588335, 2011; in the data active means inhibition above about 30%
Each line names hits and unclear results; the compound was inactive in the other large screens.

Cc1noc(C)c1S(=O)(=O)N(C)C[C@H]1Oc2ccc(NS(=O)(=O)c3ccc(F)cc3)cc2CC(=O)N([C@@H](C)CO)C[C@@H]1C	none (no result: Yp Topo-I inh, PrPC surface inh, Mtb FBA inh, GDH-TPI inh)
COC(=O)[C@@]12CCCCN1[C@H](c1ccc(-c3ccccc3)c(OC)c1)[C@H]1C(=O)N(C)C(=O)[C@H]12	TcdB inh 12.3
O=c1c2ccccc2nc(/C=C/c2ccc(O)cc2)n1-c1ccc(O)cc1	none
CCOc1ccc(NC(=O)c2cc3cc4ccc(OC)cc4nc3o2)cc1	none (no result: TcdB inh)
CN(C)S(=O)(=O)c1ccc(N2CCCC2)c(C(=O)Nc2nc3ccc(F)cc3s2)c1	none
O=C(Cc1cccs1)N/N=C/C=C/c1ccccc1[N+](=O)[O-]	none
O=C(C[C@H]1CC[C@@H]2[C@H](COC[C@@H](O)CN2C(=O)Nc2ccccc2)O1)NC1Cc2ccccc2C1	none (no result: Yp Topo-I inh, PrPC surface inh, Mtb FBA inh, GDH-TPI inh)
O=c1[nH]c(=S)c2ncn(-c3ccccc3)c2[nH]1	GDH-TPI inh 31
COc1ccc2nc(N3CCOCC3)cc(C)c2c1	Mtb FBA inh 85 (no result: TcdB inh)
O=C(NC[C@H]1CC[C@H]2[C@H](CN2Cc2cc(-c3ccccc3)on2)O1)c1ccc2c(c1)OCO2	none (no result: Yp Topo-I inh, PrPC surface inh, Mtb FBA inh, GDH-TPI inh)
Cc1cc(-c2ccccc2)cc(-c2ccccc2)[n+]1CCc1ccccc1	none
O=C1CN(C(=O)CSc2nc3cc(Cl)ccc3c(=O)n2Cc2ccccc2)c2ccccc2N1	Yp Topo-I inh 71
CC1(C)Cc2c(sc3ncn4c(=S)[nH]nc4c23)CO1	TcdB inh 22.0
Cc1ccc2nc(SCC(=O)c3ccc(O)cc3O)[nH]c2c1	GDH-TPI inh 51
COc1cc(/C=N/N(C)c2ccccc2)cc(Cl)c1O	GDH-TPI inh 40 (no result: TcdB inh)
CCn1c(O)c(N=NC(=O)CNC(=O)c2cccnc2)c2ccccc21	GDH-TPI inh 37
CN1CCN(CC(=O)Nc2cc(N(C)C)nc3ccccc23)CC1	TcdB inh 13
O=C(NCC1CCCO1)c1cc2ccccc2[nH]1 (stereo unspecified)	none (no result: TcdB inh)
CCc1ccc(C2CC(c3ccccc3)Nc3nc(N)nn32)cc1 (stereo unspecified)	none
Cn1c2ccccc2c(=O)c2cc(C#Cc3ccccn3)ccc21	Mtb FBA inh 186
C[C@H](CO)N1C[C@H](C)[C@@H](CN(C)Cc2ccc(F)cc2)Oc2ncc(-c3cccc(C#N)c3)cc2C1=O	none (no result: Yp Topo-I inh, PrPC surface inh, Mtb FBA inh, GDH-TPI inh)
C/C(=N/NC(=O)c1ccco1)c1ccc(Br)s1	GDH-TPI inh 43.0
O=C(/C=C/c1ccc2c(c1)OCO2)Nc1nc(-c2ccccc2)cs1	GDH-TPI inh 45.6 (no result: TcdB inh)
COc1ccccc1N1CCN(C(=O)COc2cc(C)cc3oc(=O)cc(C)c23)CC1	none
CCCOc1ccc(C(=O)c2nc3c(n2O)CCCCC3)cc1	GDH-TPI inh 31 (no result: TcdB inh)
CN(/N=C/c1ccncc1)c1cnc2ccccc2n1	GDH-TPI inh 33
O=C(C[C@H]1C=C[C@H](NC(=O)CCN2CCCCC2)[C@@H](CO)O1)Nc1ccc(-c2ccccc2)cc1	none (no result: Yp Topo-I inh, PrPC surface inh, Mtb FBA inh, GDH-TPI inh)
C=CCNc1oc(-c2cccc3ccccc23)nc1C#N	Mtb FBA inh active (no result: TcdB inh)
Cc1ccc(S(=O)(=O)N2CCN(CC(=O)N/N=C/c3ccccc3OCC(=O)O)CC2)cc1	none (no result: Yp Topo-I inh, Mtb FBA inh, GDH-TPI inh)
CO[C@@H]1CN(C)C(=O)c2ccc(NC(=O)c3cccc(F)c3)cc2OC[C@@H](C)NC[C@@H]1C	none (no result: Yp Topo-I inh, PrPC surface inh, Mtb FBA inh, GDH-TPI inh)
Cc1cc(C)cc(NC(=O)c2cc3c(=O)n4ccccc4nc3s2)c1	none
CCn1c(=NC(=O)c2ccco2)sc2cccc(F)c21	GDH-TPI inh 51
COc1ccccc1/C=C/C=N/NC(=O)c1ccco1	GDH-TPI inh 36.8
CCN1C=C(C(=O)OC)C(c2cccc(OC)c2OC)C(C(=O)OC)=C1	Mtb FBA inh 172
CCCN(CCC)CCCNC(=O)c1cc2cc3ccc(Cl)cc3nc2o1	none
COC(=O)Cn1c(=O)c(C(=O)CCl)c(N)n(Cc2ccccc2)c1=O	none
O=C(N/N=C/c1cccnc1)c1cc2ccccc2o1	GDH-TPI inh 31
c1ccc(-n2nnc3cnccc32)cc1	none (no result: TcdB inh)
O=C(N[C@H]1CC[C@@H](CCNS(=O)(=O)c2ccc(F)cc2)O[C@H]1CO)C1CC1	none (no result: Yp Topo-I inh, PrPC surface inh, Mtb FBA inh, GDH-TPI inh)
COc1ccc(OCCC(=O)OCC(=O)Nc2cccc(S(=O)(=O)N3CCOCC3)c2)cc1	none
Cc1cccn2c(=O)c3cc(C(=O)NC(C)c4ccccc4)c(=N)n(CCCn4ccnc4)c3nc12 (stereo unspecified)	Mtb FBA inh 161
Cc1ccc2c(c1)/C(=C/c1ccccc1C)C(=O)N2	TcdB inh 12
COc1ccc(/C=N/N=C2/NC(=O)C(CC(=O)O)S2)cc1OCc1ccc(Cl)cc1Cl (stereo unspecified)	GDH-TPI inh 34.7
CC(=O)CSc1nc(N)c(C#N)c(-c2cccs2)c1C#N	none (no result: TcdB inh)
CO[C@@H]1CN(C)C(=O)c2cc(NC(C)=O)ccc2OC[C@@H](C)N(Cc2nccs2)C[C@@H]1C	none (no result: Yp Topo-I inh, PrPC surface inh, Mtb FBA inh, GDH-TPI inh)
CCc1cc(-c2n[nH]c(C)c2-c2nc(C)cs2)c(O)cc1OC	TcdB inh 12
CCn1c(O)c(N=NC(=O)CNC(=O)Cc2ccccc2)c2ccccc21	none
COc1ccccc1/C=C/C=N/NC(=O)c1cc(-c2ccc(C)o2)[nH]n1	GDH-TPI inh 44.4
C[C@@H]1CN([C@H](C)CO)C(=O)c2cc(C#C[C@@H](C)O)cnc2O[C@@H]1CN(C)C(=O)Cc1ccccn1	none (no result: Yp Topo-I inh, PrPC surface inh, Mtb FBA inh, GDH-TPI inh)
CCOc1ccc(N/N=C(/C#N)C(N)=O)cc1	GDH-TPI inh 33
Oc1ccc(C[C@H]2CNC(=S)N2CC2CCCN2C[C@H](Cc2ccccc2)N2C[C@H](Cc3ccc(O)cc3)N(CCc3ccccc3)C2=S)cc1 (stereo partly specified)	GDH-TPI inh 34
CC1(C)CC(=O)C=C(c2ccc(COC(=O)/C=C/c3ccccc3)cc2)C1=O	Yp Topo-I inh 56
COc1ccc2c(c1)[nH]c1c(=O)n(/N=C/c3ccc(OC)c(CN4CCCC4)c3)cnc12	GDH-TPI inh 54
Cc1cccn2c(=O)c3cc(C(=O)NC4CCS(=O)(=O)C4)sc3nc12 (stereo unspecified)	Mtb FBA inh 192
CC(C)(C)NC(=O)C(c1ccc(F)cc1)N(CCc1ccccc1)C(=O)c1ccn[nH]1 (stereo unspecified)	none
CC(=O)Nc1ccc2c(COC(=O)[C@@H](NS(=O)(=O)c3ccc(C)cc3)C(C)C)cc(=O)oc2c1	Mtb FBA inh active
O=C(Nc1ccc2nc(-c3ccc(Br)o3)[nH]c2c1)c1cccs1	GDH-TPI inh 32 (no result: TcdB inh)
CC(C)C[C@H]1CNC(=S)N1CC1CCCN1C[C@H](Cc1ccccc1)N1C[C@H](Cc2ccc(O)cc2)N(CC2CCCCCC2)C1=S (stereo partly specified)	GDH-TPI inh 32
CC(=O)N(C)C[C@@H]1Oc2cc(-c3ccccc3)ccc2S(=O)(=O)N([C@@H](C)CO)C[C@@H]1C	none (no result: Yp Topo-I inh, PrPC surface inh, Mtb FBA inh, GDH-TPI inh)
O=C(NCc1ccco1)c1nn2c(C(F)(F)F)cc(-c3cccs3)nc2c1Cl	none
COc1cc(OC)c(OC)cc1/C=N/NC(=O)c1cc(-c2cccn2C)n[nH]1	GDH-TPI inh 38 (no result: TcdB inh)
Cc1ccc(S(=O)(=O)Nc2cccc3c2O[C@H](CN(C)CC2CCCCC2)[C@@H](C)CN([C@H](C)CO)C3=O)cc1	none (no result: Yp Topo-I inh, PrPC surface inh, Mtb FBA inh, GDH-TPI inh)
